The text below walks through data of PubChem BioAssay AID1745848 (National Center for Advancing Translational Sciences (NCATS), 2022).

Hit rate of the full screen: of about 2,100 compounds, about 940 (45%) were called active. Not shown: some 48% with an inconclusive outcome. Calls follow the shape of the dose curve; as a rule, active = well fitted inhibition curve with a large enough effect; inconclusive = small, poorly fitted or top-dose-only effect; inactive = no such curve, though single readings can be large or run the other way. So high a share suggests a set chosen from earlier hits. The list shows a part of the results.
Potency is read from the fitted curve at half-maximal effect.

The assay can be described thus: Confirmatory qHTS for Inhibitors of ATXN expression. Also: nearly all actives have a fitted effect of over 65% in size.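 As to activity change, negative = inhibition: 0% = DMSO vehicle wells and -100% = medium-only wells without cells.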 Particulars: ATXN2-luciferase reporter cells, luminescence, 24 h; series mostly up to 11.5 µM; activity change, negative = inhibition: at the top concentration. The method, boiled down:
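Cells carrying ATXN2-luciferase reporter exposed 24 h at 37 C to compound. Viability then read by CellTiter-Fluor (25 uM GF-AFC, 30 min), followed by SteadyGlo luminescence; medium-only wells set 100% inhibition.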
In the case of `COc1ccc(C2CC(c3cccc(Cl)c3)=NN2c2ccc(S(N)(=O)=O)cc2)cc1` (stereo not given), the Potency is 25.1 µM (active).

Consider `C/C(=N\NC(=O)C1CCCN(S(=O)(=O)c2ccccc2)C1)c1ccccn1` (stereo not given), for which the Potency was 0.794 µM (active).

On to `COC(/C(=N/O)c1ccc(Cl)cc1)c1ccccc1` (stereo not given), for which the “activity change, negative = inhibition” value was -30% [at 57.5 µM] (inactive).

With `OCCN1CCN(C(=S)c2ccc(-c3ccccc3)cc2)CC1`, the Potency is 1.78 µM (active).

For `O=C(N/N=C/c1cc(O)ccc1Br)c1cccnc1`, the Potency is 3.16 µM (active).

With `N#Cc1c(Oc2ccc3ccccc3c2)sc(C(=O)c2ccccc2)c1N`, the Potency is 14.1 µM (active).

As to `O=C(CNc1ccc(F)cc1)N/N=C/c1c(O)ccc2ccccc12`, the Potency was 3.16 µM (active).

With `Cc1cc(Cl)ccc1-c1cc2nc(NCCCN(C)C)n(C)c(=O)c2s1`, the “activity change, negative = inhibition” value was -5.65% (inactive).

Consider `O=C(CNS(=O)(=O)c1ccc([N+](=O)[O-])cc1)N/N=C/c1ccc(O)cc1O`, for which the Potency was 3.16 µM (active).

With `Oc1ccc(C2CNCc3sccc32)cc1O` (stereo not given), the “activity change, negative = inhibition” value was -15.3% [at 57.5 µM] (inactive).

Consider `CCOC(=O)c1ccc(N=c2sc(C(=O)OC)cc(=O)n2-c2ccc(C(=O)OCC)cc2)cc1`, for which the Potency was 3.98 µM (active).

`CC(=O)NC(c1ccco1)c1ccc2cccnc2c1O` (stereo not given): the Potency was 1.41 µM (active).

Regarding `CN[C@H]1C[C@H]2c3[nH]c4ccc(-c5ccc(OC)cc5)cc4c3CCN2C(=O)[C@H]1[C@H](C)O`, the Potency was 3.16 µM (active).

Regarding `O=C(Nc1ccc(Cl)cc1)Nc1ccc(N2CCCC2)c(S(=O)(=O)Nc2ccccc2Cl)c1`, the Potency was 3.55 µM (active).

Consider `CCOC(=O)C1CCN(c2ncnc3c2cnn3-c2ccc(Cl)cc2)CC1`, for which the Potency was 1.26 µM (active).

Take `Cc1[nH]c(=O)c(C(=O)/C=C/c2ccccc2)c2c1CCCC2`: the Potency was 7.94 µM (active).

`CC(C)CC(N)c1csc(NC(=O)Nc2ccccc2C(C)(C)C)n1` (stereo not given): the Potency was 3.16 µM (active).

As for `COc1cccc2c1C(=N)c1c(O)c3c(c(O)c1C2=O)CC(O)(C(C)=O)CC3OC1CC(N)C(O)C(C)O1` (stereo not given), the Potency is 0.224 µM (active).

Take `COc1ccc(-c2csc3ncnc(Sc4nnnn4C)c23)cc1`: the Potency was 3.16 µM (active).

As to `Cc1cc(C(=O)N/N=C/c2cc(Br)cc([N+](=O)[O-])c2O)c2ccccc2n1`, the Potency is 3.16 µM (active).

Take `Cc1cc(C(=O)N/N=C/c2ccc([N+](=O)[O-])s2)n[nH]1`: the Potency is 8.91 µM (active).

Consider `Cc1nnc(-c2ccccc2)c(=O)n1/N=C/c1c(O)ccc2ccccc12`, for which the Potency is 10 µM (active).

Turning to `N#C/C(=C\c1ccc([N+](=O)[O-])o1)c1nc2ccccc2[nH]1`, the Potency was 3.55 µM (active).

For the compound `Cn1c(-[n+]2c(-c3ccccc3)cc(-c3ccccc3)cc2-c2ccccc2)nc2c([N+](=O)[O-])cccc21`, the “activity change, negative = inhibition” value is -13.5% (inactive).

For the compound `CC1(C)Cc2c(c(N3CCOCC3)nc3sc4c(NN)ncnc4c23)CS1`, the Potency is 8.91 µM (active).

With `CCCC(=O)NC(c1ccc(Cl)cc1Cl)c1ccc2cccnc2c1O` (stereo not given), the Potency is 2.82 µM (active).

In the case of `Fc1ccc2[nH]c3c(N4CCSCC4)ncnc3c2c1`, the Potency is 12.6 µM (active).

For `Oc1c(Cl)cc(Cl)cc1/C=N/Nc1ncc(Br)cn1`, the Potency is 2.51 µM (active).

For `O=C(N/N=C/c1ccccc1O)C1CC(=O)N(c2ccc(Cl)cc2)C1` (stereo not given), the Potency was 1.41 µM (active).

Consider `COc1ccc(/C=C/C(=O)c2ccc([N+](=O)[O-])o2)cc1OC`, for which the Potency is 7.94 µM (active).

Take `CC1Cc2cc(-c3csc(NC(=O)Cc4cccs4)n3)ccc2N1S(C)(=O)=O` (stereo not given): the Potency is 3.98 µM (active).

For `COCCCNCCCOc1ccc(Cl)cc1C(C)(C)C`, the Potency was 15.8 µM (active).

As for `Cc1nc(SCC(=O)Nc2ccc(S(=O)(=O)N3CCOCC3)cc2)c2c(C)c(C)sc2n1`, the Potency is 3.98 µM (active).

As for `COc1ccc(Cn2c(O)c(/C=N/NC(=O)c3cccnc3)c3ccccc3c2=O)cc1`, the Potency was 14.1 µM (active).

For `CCCOc1ccc(C(=O)C(CN2CCOCC2)c2ccccc2)cc1` (stereo not given), the Potency is 25.1 µM (active).

Take `c1cc2c(cc1-c1cnc3n1CCC3)OCCO2`: the Potency is 12.6 µM (active).

In the case of `CC(C)Cn1c(/C=N/Nc2nc3ccccc3[nH]2)nc2ccccc21`, the Potency is 8.91 µM (active).

Turning to `O=C(NCCc1csc(-c2cccnc2)n1)c1cccc(Cl)c1`, the “activity change, negative = inhibition” value is -25.2% [at 57.5 µM] (inactive).

As to `COc1ccc(/C=C/C(=O)Nc2cccc(S(=O)(=O)N3CCCC3)c2)cc1OC`, the “activity change, negative = inhibition” value is -15.2% (inactive).

Consider `O=C(CNC(=O)c1ccc2c(c1)OCO2)N/N=C/c1cc(Br)ccc1O`, for which the Potency was 3.55 µM (active).

With `Cc1ccc(/C=N/NC(=O)C2=NNC(c3ccccc3)(c3ccccc3)C2)c(O)c1`, the Potency is 2.82 µM (active).

As for `C[C@H]1O[C@@H](O[C@H]2[C@@H](O)C[C@H](O[C@H]3[C@@H](O)C[C@H](O[C@H]4CC[C@@]5(C)[C@H](CC[C@@H]6[C@@H]5C[C@@H](O)[C@]5(C)[C@@H](C7=CC(=O)OC7)CC[C@]65O)C4)O[C@@H]3C)O[C@@H]2C)C[C@H](O)[C@@H]1O`, the Potency is 0.282 µM (active).

With `Cn1c(SCC(=O)N/N=C/c2ccc([N+](=O)[O-])s2)nnc1-c1ccccc1`, the Potency was 17.8 µM (active).

Regarding `Cc1ccc(Cc2cnc(N3C(=N)SC(C)C3=O)s2)cc1` (stereo not given), the “activity change, negative = inhibition” value is -5.04% (inactive).

Regarding `CSc1sc(-c2nnc(SCC(=O)Nc3ccc(Cl)cc3)n2C)c2c1C=CCC2`, the “activity change, negative = inhibition” value is -17.3% (inactive).

For `COc1cccc2c1C1COC3C4CC(C(=O)O)C(C(C2)N13)N4C` (stereo not given), the Potency was 10 µM (active).

For the compound `CCOc1ccc(/C=N/NC(=O)C(O)c2ccccc2)c(O)c1` (stereo not given), the Potency was 3.16 µM (active).

For the compound `COc1cnc(-c2ccccn2)nc1Oc1ccc(Cl)c2ccccc12`, the Potency was 3.16 µM (active).

As for `O=C1C=CCC(/C=C/c2ccccc2)O1` (stereo not given), the Potency was 6.31 µM (active).

On to `COc1cc(OC)c(OC)cc1/C=C1\CCC/C(=C\c2cc(OC)c(OC)cc2OC)C1=O`, for which the Potency was 3.98 µM (active).

For the compound `COc1ccccc1C(=O)NNC(=S)NC(=O)c1ccco1`, the Potency was 6.31 µM (active).

As for `C/C(=N\NC(=O)c1cccc2ccccc12)c1ccccn1`, the Potency is 0.708 µM (active).

As for `CNC(=O)c1sc(N2N=C3/C(=C/c4ccccc4)CCCC3C2c2ccccc2)nc1C` (stereo not given), the Potency is 12.6 µM (active).

On to `C/C(=N\N=C(N)N)c1ccc(Cl)cc1Cl`, for which the Potency was 15.8 µM (active).

For `C=CCOC(=O)C1=C[C@@H](c2ccc3c(c2)OCO3)C[C@@H](OCCCCO)O1`, the “activity change, negative = inhibition” value was -7.67% [at 57.5 µM] (inactive).

`O=S(=O)(c1ccc(F)cc1)c1snnc1-c1ccccc1`: the Potency was 15.8 µM (active).

For `Cc1ccc(/C=C2\SC(=S)N(CCCC(=O)Nc3ccccc3C(=O)O)C2=O)cc1`, the Potency is 2.24 µM (active).

As for `CCc1cc2c(N3CCN(c4nnc(CC)s4)CC3)ncnc2s1`, the Potency is 3.55 µM (active).

Consider `C/C(=N\NC(=O)Cc1ccc(Cl)cc1)c1ccccc1O`, for which the Potency is 14.1 µM (active).

Take `Oc1c(CN2CCOCC2)cc(COCc2ccccc2)c2cccnc12`: the Potency was 3.16 µM (active).

Regarding `COc1cccc(CNCCc2c[nH]c3ccccc23)c1OCc1ccc(F)cc1`, the Potency was 3.98 µM (active).

As for `Cc1ccc(NC(=O)CNc2cccc(Br)c2)cc1S(=O)(=O)N1CCOCC1`, the “activity change, negative = inhibition” value is -21.3% (inactive).

Regarding `CCN(CC)CCC(=O)Nc1cccc2c1C(=O)c1ccccc1C2=O`, the Potency was 1.58 µM (active).

On to `Cc1ccc(C(=O)NCCN2C3=NC[C@@H](Cc4ccccc4)N3C[C@H]2Cc2ccc(O)cc2)cc1Br`, for which the Potency is 2.82 µM (active).

For the compound `c1ccc(Cn2c(-c3ccccc3)c[n+]3c2SCCC3)cc1`, the “activity change, negative = inhibition” value was -25.9% [at 57.5 µM] (inactive).

As for `CCCCC(=O)NC(c1ccc(OC)c(OC)c1)c1ccc2cccnc2c1O` (stereo not given), the Potency was 2.82 µM (active).

For `Cc1cc(C)c(C(O)c2ncc(-c3cccc4ccccc34)[nH]2)c(C)c1` (stereo not given), the “activity change, negative = inhibition” value was -15.3% (inactive).

Consider `CC(=O)N1CCCc2cc(S(=O)(=O)N3CCCC(C(=O)N4CCN(c5cc(C)ccc5C)CC4)C3)ccc21` (stereo not given), for which the Potency is 3.16 µM (active).

For the compound `CCOC(=O)c1ccc2ncc(C(=O)OCC)c(Nc3ccc(N4CCOCC4)cc3)c2c1`, the Potency is 3.98 µM (active).

On to `CC(C)(C)c1cc[n+](C2=C([O-])c3ccccc3C(=O)/C2=N\S(=O)(=O)c2cccs2)cc1`, for which the Potency is 1.12 µM (active).

On to `COC(=O)C1=C(C)N(Cc2ccccc2)C(=NCCc2cccnc2)N[C@H]1c1ccc(Br)cc1`, for which the Potency was 25.1 µM (active).

For the compound `O=C(NNC(=O)C12CC3CC(CC(C3)C1)C2)c1ccccn1`, the Potency was 8.91 µM (active).

In the case of `CN(c1ccccc1)S(=O)(=O)c1cccc(NC(=O)c2cc(=O)c3ccccc3o2)c1`, the Potency is 28.2 µM (active).

Turning to `Cc1ccc(/C=C2\SC(=S)N(CCCC(=O)Nc3cccnc3)C2=O)cc1`, the Potency was 2.24 µM (active).

On to `O=C(Nc1nc(-c2ccccn2)cs1)c1ccco1`, for which the Potency was 4.47 µM (active).

With `Cc1ccsc1/C=C/C1=Cc2c(sc(NC(=O)CSc3n[nH]c(N)n3)c2C#N)C(C)(C)C1`, the “activity change, negative = inhibition” value is -14.6% [at 57.5 µM] (inactive).

On to `CC(=NNC(=O)c1ccncc1)c1ccc2ccccc2c1O`, for which the Potency was 1.12 µM (active).

Take `O=C(Nc1ccc(N2CCOCC2)c(Cl)c1)c1c(F)c(F)c(F)c(F)c1F`: the Potency is 1.26 µM (active).

As for `O=[N+]([O-])c1ccc(NC(c2ccccc2)c2ccc3cccnc3c2O)cc1` (stereo not given), the Potency is 1.26 µM (active).

For the compound `Cc1ccc(C(C)C)c(OCc2ccc(C(=O)N/N=C/c3cccc(O)c3O)cc2)c1`, the Potency was 2.82 µM (active).

In the case of `c1ccc(-c2nnc(-c3ccccn3)nc2NC2CCCCC2)cc1`, the Potency is 1.12 µM (active).

`CC(C)(C)c1ccc(CC(=O)N2CCC2(C)C(=O)Nc2cnc3ccccc3c2)cc1` (stereo not given): the “activity change, negative = inhibition” value is -28.3% (inactive).

On to `O=C(N/N=C\c1cc(Br)ccc1O)c1ccc(S(=O)(=O)N2CCCCC2)cc1`, for which the Potency was 0.794 µM (active).

As for `O=C(N/N=C/c1cc(Br)cc([N+](=O)[O-])c1O)c1ccc(NC(=O)c2ccc(F)cc2)cc1`, the Potency was 3.16 µM (active).

Consider `CCC(=O)NC(c1cc(Cl)c2cccnc2c1O)C(C)C` (stereo not given), for which the Potency was 2.82 µM (active).

For the compound `O=C1CCCC(O)=C1C=NCc1ccccc1`, the “activity change, negative = inhibition” value was 19.3% (inactive).

Turning to `Cc1cc(C)cc(NC(=O)CSc2nc3nc(C)cc(C)c3c(=O)[nH]2)c1`, the Potency was 28.2 µM (active).

Consider `COc1ccc(-c2csc(N(CCCN(C)C)C(=O)c3ccccc3Cl)n2)cc1`, for which the Potency is 3.16 µM (active).

For the compound `COc1ccc(/C(C)=N/NC(=O)c2cccc(S(=O)(=O)N3CCCC3)c2)c(O)c1`, the Potency is 3.55 µM (active).

For the compound `Cc1sc2nc(CN3CCCC3)nc(N3CCC(C(N)=O)CC3)c2c1C`, the “activity change, negative = inhibition” value was -14.9% [at 57.5 µM] (inactive).
